SMILES strings stand for the structures. This is part of a sample that, as a whole, favours compounds with a hit. Of some 83,000 tested, about 20% had one in any assay.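 Compound tested at a single concentration for 48 hours in 96-well plates; a percent growth value below 10 was scored as active.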 Unmarked numbers belong to inactive results. The source made the active and inactive calls.

The test deals with HL-60(TB) leukemia. The test can be described thus: NCI-60 one-dose screen, 48 h (100 = growth as untreated, 0 = no growth, -100 = all killed). To be noted: 10 µM unless noted.
Consider `Cc1ccc(S(=O)(=O)Oc2ccc3c4c(c(=O)oc3c2)CCCCC4)cc1`, for which the growth is 20.4%.
As for `CCCCCCCCn1ccc2cc(NC(=O)Cn3cc(CN4CCCCCC4)nn3)ccc21`, the figure is -43.1% (active); as for `COc1cc(OC)c(/C=C/S(=O)(=O)Cc2ccc(OC)c(NCC(=O)O)c2)c(OC)c1`, -32% (active).
In the case of `Cc1ccccc1C(c1ccccc1)c1ccccc1C` it was 88.4%.
As for `COC(=O)C(C)[C@H]1CC[C@@H]2[C@]1(C)CC=C1[C@]23C=C[C@]2(C[C@@H](OC(C)=O)CC[C@]12C)C(C(=O)OC)C3C(=O)OC` (stereo not given in full), the growth is 66.9%.
As for `COc1ccc(/C=C2\COc3ccc(O)c(O)c3C2=O)c(OC)c1`, the figure is -13.2% (active); as for `CN1CCN(CC(=O)Nc2cccc(-n3cc(-c4ccncc4)c(-c4ccc(Cl)c(O)c4)n3)c2)CC1`, 5.27% (active).
In the case of `Cn1cc(-c2nnc(-c3cn(C)c4ncccc34)o2)c2ccccc21`, the growth was 12.5%.
As for `NS(=O)(=O)c1ccc(-n2nc(-c3ccccc3)ccc2=O)cc1`, the figure is 89.9%; as for `O=C(O)c1cccc2cccc(-c3c4ccc(=O)c(O)c-4oc4c(O)c(O)ccc34)c12`, 67.6%.
On to `CCN1CCN(c2cc(C)nc(N(CCNc3ccnc4cc(Cl)ccc34)Cc3ccc4c(c3)OCO4)n2)CC1`, for which the growth is -61.8% (active).
Take `O=C1/C(=C/c2ccc(Cl)cc2)CCC/C1=C\c1ccc(Cl)cc1`: the growth is 83%.
For the molecule `O=C(O)c1cccc(N/C=C/C(=O)c2cc3cc(Br)ccc3oc2=O)c1`, the growth is 99.8%.
In the case of `O=C1Nc2ccccc2/C1=C/c1cn(C[C@@H](O)Cn2c3ccccc3c(=O)c3ccccc32)c2ccccc12` it was 82%.
In the case of `CC(C)[O-].CC(C)[O-].CN(CCN(C)Cc1cc(F)cc(F)c1[O-])Cc1cc(F)cc(F)c1[O-].[Ti+4]` it was 5.88% (active); in that of `Cc1[nH]n(C(=S)Nc2nc3cc(Cl)c(F)cc3s2)c(=O)c1N=Nc1ccc(F)c(Cl)c1`, 127%.
With `CCCCCCCCCCCCCCCCCCOc1ccccc1CCCOP(=O)(O)OCC[N+](C)(C)C`, the growth was 21.9%.
Regarding `COc1cc(-c2cc(/C=C3\C(=O)Nc4cc(Cl)ccc43)[nH]n2)cc(OC)c1OC`, the growth was -34.9% (active).
In the case of `Cc1nc2c3c(ncn2n1)Oc1c(c(=O)[nH]c2ccccc12)C3c1ccc(Cl)cc1` (stereo not given) it was 98%.
In the case of `COc1cc(-c2cc(/C=C/C(C)=O)[nH]n2)cc(OC)c1OC` it was 66.7%; in that of `O=[N+]([O-])c1ccc(/C(=C/c2ccccc2)[n+]2ccccc2)cc1`, 110%; in that of `CNC(=O)c1cc(Oc2ccc(NC(=O)Nc3ccc(Cl)c(SC)c3)c(F)c2)ccn1`, 45.5%.
As for `COc1ccc(-c2ccc(-c3ccc(C(=N)N)cn3)s2)cc1OC`, the figure is 94.9%; as for `COc1cc(NC(=O)c2cncnc2Nc2ccc3c(ccn3Cc3cccc(F)c3)c2)cc(OC)c1`, 21%; as for `COc1cc(C2CC(c3ccc(Nc4nc(Nc5ccc(Cl)cc5)nc(Nc5ccc(Cl)cc5)n4)cc3)=NN2C(C)=O)cc(OC)c1OC` (stereo not given), 95.2%.
Take `O=C(Nn1c2c(sc1=NC1CC1)C(=O)c1ccccc1C2=O)c1cc2ccc1CCc1ccc(cc1)CC2`: the growth is 2.39% (active).
For the molecule `[O-]/[N+](=C\c1ccc(-n2cc(Cc3ccccc3Cc3cn(-c4ccc(/C=[N+](/[O-])c5ccccc5)cc4)nn3)nn2)cc1)c1ccccc1`, the growth is 98.4%.
In the case of `N#Cc1c(NC(=O)c2cccc(C(F)(F)F)c2)sc2c1CCC(=O)C2` it was -8.73% (active); in that of `Clc1ccc2c(Nc3ccc4oc(NCCN5CCCC5)nc4c3)ccnc2c1`, 72.3%; in that of `COc1cc(/C=C/c2cc(/C=C/c3ccc(O)c(OC)c3)n(-c3c(C)cccc3C)c(=O)n2)ccc1O`, 6.05% (active).
Turning to `Cc1[nH]n(-c2cccc(Cl)c2)c(=O)c1/C=C1\C=c2ccccc2=CC1=O`, the growth is 104%.
As for `Cc1ccc(C(C)C)c(OCc2ccc(C(=O)N/N=C/c3cccc(O)c3O)cc2)c1`, the figure is -4.57% (active).
`CN1C[C@@H](c2ccc(Cl)cc2)[C@]2(NC(=S)N(c3ccc(F)c(Cl)c3)C2=O)[C@@]12C(=O)NC1C=CC(Cl)=C[C@H]12` (stereo not given in full): the growth was -17.9% (active).
In the case of `Cc1ccc(Sc2sc(-c3ccccc3)nc2[P+](c2ccccc2)(c2ccccc2)c2ccccc2)cc1` it was -40.5% (active).
In the case of `O=C(O)C(=Cc1c2ccccc2cc2ccccc12)C(=O)O` it was 110%; in that of `CCCCCOC(=O)c1cccc(NC(=O)CN(CC)CC)c1`, 101%.
Take `COc1ccc(/C=C/C(=O)Nc2ccc(-c3nc4ccc(OC)cc4s3)cc2)cc1`: the growth is 99.3%.
With `COc1nc(N)nc(-n2c(-c3ccc(C)cc3)nc3ccccc32)c1NCc1ccc(C)cc1`, the growth was 101%.
For the molecule `Clc1ccc2c(c1)N(CCCN1CCCC1)c1ccccc1S2`, the growth was 17.1%.
As to `CCCCCCCCCC(C)NC(=O)CCl` (stereo not given), the growth was 92.3%.

Values taken from PubChem BioAssay (NCI).
